Target: AWAT2
Experiment: pooled miR-30 sensor sort-seq; sequence = guide strand
Conditions: shRNA
Also: reference of the scale not given here.

Sequence	sensor-assay potency score (higher = more potent)
TTAGCCACGATCTCCTGGCTTG	-0.416
TGAGATACCAAACTTGGTCTTA	-0.0616
ATAAGCACAGTGACAGGCCAGT	-0.973
TAGACATTACATATTCTCTGAG	0.0457
ATAATCGCTGTAGTGTTTCCAC	-0.0859
ATATTTAGCCACGATCTCCTGG	-0.175
TAAGAATAAGCACAGTGACAGG	-1.65
TTGAGAGGGAAATAATCGCTGT	-0.0931
TTGACAGCAATCACAGTGGTTG	-0.667
TATTTAGCCACGATCTCCTGGC	-0.00517
TTCTTGGGACTATCTCACCAGT	-1.17
TCTTGGTGAAGCCACGTCCATA	-1.6

Target: B3GNT9
Experiment: as above
Conditions: shRNA

Sequence	sensor-assay potency score (higher = more potent)
TCGGGGATGTAGTACTTGCTAG	-1.49
TTAATGAGCAGTGGAAACCGCC	-0.997
TAGAAAGTGGATCTCCTTGAGC	-0.561
TTAGGTTAAAAAAGGTGTCGTC	-0.179
AATTACGTCACCAGCAAGCAGG	-1.35
TGCACTACAACCAGCTCACGGT	-0.863
AAGTGGATCTCCTTGAGCGTTA	-0.755
TGTAGTACTTGCTAGCCCGCGT	-0.0178
AAAAACGAAGCGCACGTCGGGG	-1.1
TTCACGAACACATCTGCGTCGC	0.331
TAGTACTTGCTAGCCCGCGTGC	-1.22
TCGGGTAACTGGAACGCGCGGG	-0.607

Target: BABAM1
Experiment: as above
Conditions: shRNA

Sequence	sensor-assay potency score (higher = more potent)
TATCCTTCCAACTCATCTCCTC	0.00157
ATCGTCTGCACGTTCTCTGTGA	-0.356
TTTGTCCGCACGAACATCTCAA	-0.413
TTATCCATGACAAACTAGGAGT	-0.739
AAACATATCCTTCCAACTCATC	-1.73
TTCTGGGAGACATTGAGGGCGT	-0.794
TCGATCTTGTGTTTTGTCCGCA	0.0335
TTTCTCTGGACAGTTGACCCTT	0.0375
AAACTCGTGGCTTTTGTCGATC	-1.23
TTCTCTGGACAGTTGACCCTTG	0.0913
TTGGCAGTGACATTTCCTCTGA	-0.685

Target: BARX2
Experiment: as above
Conditions: shRNA

Sequence	sensor-assay potency score (higher = more potent)
TTGACAAATACTTCTGCTTCTG	-0.22
TGTTCCGTCTCTGACTCGCTGC	-0.452
TGCTTCACAGAGCTCCTCCTGC	-0.821
TCCGTCTCTGACTCGCTGCTGG	-0.99

Source: the OligoGym collection
